# NPC1 prom act: qHTS Assay for NPC1 Promoter Activators; Huh7 NPC1 promoter luciferase reporter, 24 h; Potency, µM (highest dose often 9.22 µM), most hits filed as activators; 320,000 compounds, 2.4% hits; AID 485313, 2010; note: nearly all actives have a fitted effect of over 60% in size
#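 Cells: Huh7 expressing luciferase under the NPC1 promoter, 1500/well. Seeded 2 h, compound added, incubated 24 h at 37 °C. Luciferase reagent, 10 min ambient, then luminescence.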
# SMN2 splice enh: qHTS Assay for Enhancers of SMN2 Splice Variant Expression. AID 1458, 2008. Potency, µM (titrated, usually from 46.1 µM), hits mostly activators. 210,000 compounds, 2.8% hits. HEK293 SMN2-luciferase splicing reporter, luminescence, 30-36 h; note: nearly all actives have a fitted effect of over 55% in size
#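 qHTS luciferase splicing reporter: luminescence rises when SMN2 exon 7 is included in transfected HEK293 cells. Compound exposure lasted 30-36 h at 37C, with 4.5 mM final sodium butyrate as control, followed by a ONE-Glo read.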
# Rab9 promoter act: qHTS Assay for Rab9 Promoter Activators; Huh7 Rab9 promoter-luciferase reporter, luminescence, 24 h; Potency, µM (doses to about 9.22 µM), usual class: activators; 320,000 compounds, 2.8% hits; note: nearly all actives have a fitted effect of over 60% in size
#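 Steps: seed 1500 Huh7 Rab9-luc cells per well, rest 2 h at 37 °C; add compound in DMSO; incubate 24 h; add luciferase reagent, 10 min ambient; read luminescence.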
# ELG1 DNA repair: qHTS screen for small molecules that inhibit ELG1-dependent DNA repair in human embryonic kidney (HEK293T) cells expressing luciferase-tagged ELG1; HEK293T ELG1-luciferase reporter, luminescence, 16 h; DNA damage induced by 5-fluorouridine; Potency, µM (titrated, usually from 46.1 µM), most hits filed as inhibitors; 330,000 compounds, 2.3% hits; note: nearly all actives have a fitted effect of over 55% in size
#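 Overnight (16 hr) co-exposure of 2,000 cells/well to 5-fluorouridine and compound at 37 °C preceded detection. Luciferase was quantified via ONE-Glo luminescence; loss of signal denotes inhibition.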
# FLuc counter: qHTS profiling assay for firefly luciferase inhibitor/activator using purifed enzyme and Km concentrations of substrates (counterscreen for miR-21 project). Luciferin 4-monooxygenase (Photinus pyralis), P08659. purified FLuc, Km substrates, luminescence inhibition. Potency, µM (titrated, usually from 57.5 µM), usual class: inhibitors. 360,000 compounds, 6.9% hits; note: nearly all actives have a fitted effect of over 55% in size
# Target sequence (P08659 whole entry, looked up): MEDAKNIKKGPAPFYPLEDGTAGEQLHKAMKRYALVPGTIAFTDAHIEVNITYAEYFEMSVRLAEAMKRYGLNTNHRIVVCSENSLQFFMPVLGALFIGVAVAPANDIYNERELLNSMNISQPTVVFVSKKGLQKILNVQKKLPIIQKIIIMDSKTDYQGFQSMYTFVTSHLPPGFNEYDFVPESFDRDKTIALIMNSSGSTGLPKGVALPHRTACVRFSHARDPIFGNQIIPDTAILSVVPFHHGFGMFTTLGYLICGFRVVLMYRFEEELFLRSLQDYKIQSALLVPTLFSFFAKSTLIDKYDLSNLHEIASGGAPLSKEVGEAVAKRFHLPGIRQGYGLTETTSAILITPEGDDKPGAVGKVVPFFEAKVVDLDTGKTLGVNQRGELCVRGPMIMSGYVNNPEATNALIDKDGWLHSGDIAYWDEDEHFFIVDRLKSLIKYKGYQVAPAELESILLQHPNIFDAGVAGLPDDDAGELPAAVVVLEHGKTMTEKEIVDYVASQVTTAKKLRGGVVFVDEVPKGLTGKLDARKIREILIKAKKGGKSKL
#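 Purified P. pyralis luciferase (10nM final) with 10uM D-luciferin and 10uM ATP (Km levels) in 50mM Tris acetate pH 7.5, 10mM Mg acetate, 0.01% Tween-20, 0.05% BSA; qHTS 6-point titration, ~60 µM downward; luminescence read.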
# ELG1 genotoxic: qHTS screen for small molecules that induce genotoxicity in human embryonic kidney (HEK293T) cells expressing luciferase-tagged ELG1; HEK293T ELG1-luciferase reporter, luminescence, 16 h; Potency, µM (series often up to 46 µM), most hits filed as activators; 330,000 compounds, 1.3% hits; AID 504466, 2011; note: nearly all actives have a fitted effect of over 60% in size
#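 Screening used a luciferase reporter fused to human ELG1 in HEK293T cells. Luminescence was read on a CCD plate imager after 16 hr exposure and 30 min ONE-Glo incubation.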
# Numbers stand for hits; i = inactive; ? = inconclusive; nt = not tested or not shown; [ ] = dose if it differs, or a comment. Compounds with a hit are over-represented: about 9.4% of the library has one in this group of screens. Calls come from the whole dose curve; as a rule, active = well fitted curve in the direction sought with a large enough effect; inconclusive = small, poorly fitted or top-dose-only effect, or another doubt; inactive = no such curve, though single readings can be large; an effect the other way counts as inactive or inconclusive.
SMILES,NPC1 prom act,SMN2 splice enh,Rab9 promoter act,ELG1 DNA repair,FLuc counter,ELG1 genotoxic
COc1ccc(C(=O)c2cn(Cc3ccc(F)cc3)c3c(F)cc(F)cc3c2=O)cc1,nt,i,nt,nt,i,nt
O=C(Nc1ccccc1C(=O)Nc1ccccc1)c1ccccc1F,i,nt,i,i,i,i
Cc1cccc(-c2cc(C(=O)N3CCCc4ccccc43)c3ccccc3n2)c1,i,nt,i,7.3µM,12µM,i
C/C(=C\C(=O)c1ccccc1)Nc1ccc(Br)c(Cl)c1,i,i,?,?,21µM,i
Cc1ccc2ccccc2c1[N+](=O)[O-],nt,i,nt,nt,nt,nt
CCOC(=O)C1(Cc2cccc(F)c2)CCN(Cc2ccc(COC)o2)CC1,i,nt,i,23.1µM,i,i
Cc1ccc(-n2c(=O)c3c4c(sc3n(Cc3ccccc3C)c2=O)CCC4)cc1C,nt,i,nt,nt,i,nt
COc1ccc2c(c1)OC[C@H]1[C@H]2N2C(=O)CN(CCc3c[nH]c4ccccc34)C(=O)[C@@]2(C)[C@H]1c1ccccc1,i,nt,i,5.8µM,i,i
CC(C)(CCC(C)(C)c1ccccc1)c1ccccc1,nt,i[9.22 µM],nt,nt,nt,nt
Cc1cc(C(=O)OCC(=O)c2ccc3c(c2)OCCO3)c(C)o1,?,i,i,?,9.5µM,i
COC(=O)c1cc2oc(C)cc2n1CC(=O)Nc1ccc(C)cc1C,nt,i,nt,nt,i,nt
Cc1cc(C(=O)CN2CCC(C)CC2)c(C)n1-c1ccccc1F,i,?,i,?,1.9µM,?
COCCOC(=O)c1c(C)oc2ccc(OC(=O)c3ccco3)cc12,i,i,i,?,24µM,i
COc1ccc(-c2cn(-c3ccc(C)cc3)c(S(=O)(=O)CC(=O)Nc3ccc(F)cc3)n2)cc1,nt,i,nt,nt,?,nt
Nc1nc(-c2ccc3c(c2)NC(=O)CO3)cs1,i,i,i,?,i,?
Cc1cc(C)cc(Nc2cc(C)nc3nc(-c4ccco4)nn23)c1,nt,nt,nt,nt,i,nt
CCN(CC)c1cc(C)c2cc(NC(=O)/C=C/c3cc(OC)c(OC)c(OC)c3)ccc2n1,nt,i,nt,nt,i,nt
Cc1nc2cc(NCc3ccc(Cl)cc3)ccc2n1C,0.45µM,nt,0.45µM,?,2.1µM,2.6µM
O=C(Nc1cccnc1)Nc1ccc(Br)cc1Cl,i,i,i,i,i,i
O=C(NNc1nc2ccccc2s1)Nc1ccc(Cl)c(Cl)c1,i,nt,i,?,?,i
Cc1ccc2nc(NC(=O)CSc3nccn3Cc3ccc(Cl)cc3)sc2c1,nt,nt,nt,nt,i,nt
COc1ccc(C(C(=O)NCc2ccccc2)N(C(=O)c2snc(C(N)=O)c2N)c2ccccc2OC)cc1 (configuration not stated),i,nt,i,18µM,i,i
O=C(N/N=C/c1ccc([N+](=O)[O-])o1)c1ccc2c(c1)OCO2,i,nt,i,i,?,i
O=C(COc1ccc(Br)cc1Cl)NC(=S)Nc1ccccn1,?,nt,?,?,1.1µM,1.6µM
CCc1nnc(NS(=O)(=O)c2ccc(NC(=O)/C=C/c3ccccc3Cl)cc2)s1,i,i,i,i,19µM,i
SMILES,NPC1 prom act,SMN2 splice enh,Rab9 promoter act,ELG1 DNA repair,FLuc counter,ELG1 genotoxic
Cc1c(NS(=O)(=O)c2cccs2)cccc1-c1nc2cccnc2s1,i,nt,i,?,19µM,i
COc1ccc(OCc2cc(C(=O)NC(C)Cc3cccnc3)no2)c(Cl)c1 (configuration not stated),i,nt,i,i,13µM,i
COC(=O)c1ccccc1S(=O)(=O)N1CCc2nc(COc3ccccc3)c3c(c2C1)CO[C@@H](C)C3,nt,i[9.22 µM],nt,nt,nt,nt
O=C(Nc1cccc(Br)c1)Nc1nc2c(s1)CCCCCC2,nt,nt,nt,nt,10.7µM,nt
Cc1noc(C)c1C(=O)OCC(=O)c1cc(C)n(Cc2ccccc2Cl)c1C,?,i,?,?,11µM,16µM
CSc1nsc(/C=C/Nc2ccc(C)c(C)c2)c1C#N,i,i,i,i,?,i
O=C(CCCN1C(=O)S/C(=C/C=C/c2ccccc2)C1=O)Nc1ccc(C(=O)O)cc1,i,nt,i,i,i,i
Cn1cccc1C(=O)C(=O)Nc1ccccc1,0.56µM,13µM,0.63µM,?,5.4µM,?
COc1cc(/C=C2/SC(=NCc3ccccc3)N(Cc3ccccc3)C2=O)ccc1O,i,i,i,i,?,i
COc1ccc(-c2nc(CS(=O)(=O)CC(=O)NCCc3cc(OC)ccc3OC)c(C)o2)cc1,i,i,i,?,i,i
COCC1CCCN(C(=O)c2ccc3nc(Cc4cccc(Cl)c4)oc3c2)C1 (configuration not stated),3.2µM,nt,2.2µM,?,13µM,?
CCn1nnc(NC(=O)c2cc3ccccc3o2)n1,?,32µM,?,?,15µM,15µM
COc1cc2nc(Nc3cccc(F)c3)nc(N)c2cc1OC,i,i,i,?,?,i
Cc1ccc(Nc2nc(N)c([N+](=O)[O-])c(NCc3ccco3)n2)cc1C,?,?,i,?,23.9µM,i
CCn1cnc2cc(NS(=O)(=O)c3ccc(OC)c(OC)c3)ccc21,i,nt,i,i,i,i
Cc1ccc(OCC(=O)NNC(=S)NC(=O)C(C)(C)C)c(Br)c1,i,i,i,i,27µM,i
CC[C@@H](C)[C@@H](C(=O)Nc1ccc(C)cc1)N1Cc2ccccc2C1=O,nt,i,nt,nt,i,nt
CCc1cc2c(cc3c(=O)n(CC(=O)N4CCCCC4)nc(CC)n32)s1,nt,i,nt,nt,i,nt
Cc1ccc(-c2cc3c(N4CCN(c5cc(C)ccc5C)CC4)nccn3n2)cc1,nt,i,nt,nt,i,nt
O=C1N/C(=N\N=C\c2cccnc2)SC1Cc1ccc(SC(F)F)cc1 (configuration not stated),i,i,i,i,11µM,i
O=C(Nc1ccccc1Oc1ccsc1C(=O)O)c1ccccc1F,i,nt,i,i,i,i
Cc1ccccc1CNC(=O)c1ccc2nc(SCc3ccc(F)cc3)n(C)c2c1,nt,i,nt,nt,i,nt
COc1ccccc1N1CCN(C(=O)c2cc(-c3ccc(C)c(F)c3)on2)CC1,nt,nt,nt,nt,i,nt
CCN(Cc1ccccc1)C(=O)C1CCC(CNS(=O)(=O)c2ccc3c(c2)CCCC(=O)N3)CC1 (configuration not stated),nt,nt,nt,nt,i,nt
CCCCN(CC)c1nc(-c2ccncc2)nc2ccccc12,i,i,i,23.1µM,i,i
O=C(Cc1c(F)cccc1Cl)Nc1ccncc1,i,i,i,i,i,i
COc1ccc(-n2nc(C(=O)NCC(=O)N3CCN(c4ccccc4OC)CC3)c3ccccc3c2=O)cc1OC,i,nt,i,16µM,3.8µM,i
O=C1NC(=Nc2cccnc2)S/C1=C\c1cccc(F)c1,i,nt,i,i,30µM,i
